Inconclusive results are not listed. Calls of active or inactive are those of the source. Unless noted, calls come from the whole dose curve.
Assays:
[1] = Nuclear factor erythroid 2-related factor 2/antioxidant responsive element (Nrf2/ARE) small molecule agonists: qHTS cell viability counter screen in human keratinocytes (AID 1919968; active = well fitted curve in the direction sought with a large enough effect in the repeat runs; an effect the other way counts as inactive or inconclusive; note: nearly all actives have a fitted effect of over 55% in size)
Procedure, shortened: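 KeratinoSens cells (HaCaT keratinocytes stably carrying an ARE-luciferase reporter) were seeded at 1,500 cells/well and rested 5 h at 37 C/5% CO2. They were then exposed to compounds in DMSO for 23 h. Viability was read by CellTiter-Fluor fluorescence after 1 h.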

[2] = Nuclear factor erythroid 2-related factor 2/antioxidant responsive element (Nrf2/ARE) small molecule agonists: luciferase reporter gene qHTS assay in human keratinocytes (AID 1919969); note: nearly all actives have a fitted effect of over 35% in size; note: potency is the fitted concentration of half-maximal effect
[3] = target: Gonadotropin-releasing hormone receptor (Homo sapiens) (UniProt P30968); experiment: Human gonadotropin-releasing hormone receptor (GnRHR) small molecule agonists, calcium flux assay in GnRHR-HEK293 cells (AID 1920063); note: nearly all actives have a fitted effect of over 35% in size
Procedure, shortened: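 HEK293 cells stably expressing human GnRHR were plated 18 h at 37 °C, loaded with calcium dye 1 h at 37 °C, then given compound in agonist mode; fluorescence (Ex/Em 480/540) read kinetically for 3 min at 1 s intervals.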

[4] = target: KiSS-1 receptor (Homo sapiens) (UniProt Q969F8); experiment: Human kisspeptin (KISS1R) small molecule agonists, calcium flux assay in KISS1R-HEK293 cells (AID 1920064; active = well fitted curve in the direction sought with a large enough effect in the repeat runs; an effect the other way counts as inactive or inconclusive)
Procedure, shortened: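 HEK293 cells stably expressing human KISS1R were plated 18 h at 37 °C, loaded with calcium dye for 1 h at 37 °C, then given compound by pin tool. Fluorescence (Ex/Em 480/540) was read kinetically for 3 min.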

[5] = G protein-coupled receptor (GPCR) small molecule agonists, calcium flux assay: HEK293 wild type cell line counter screen (AID 1920065)
Procedure, shortened: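 Cells were plated and cultured 18 h at 37 C/5% CO2, then loaded with calcium dye for 1 h at 37 C. Compounds in DMSO were pin-transferred in agonist mode, and fluorescence (Ex/Em 480/540) was read kinetically for 3 min at 1 s intervals.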

[6] = p53 small molecule agonists, cell-based qHTS assay with human liver microsomes (AID 1963577);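 note: p53 response element beta-lactamase reporter cells with liver microsomes plus NADPH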
Procedure, shortened: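 p53RE-bla cells; 5 h settle, 37 C/5% CO2; cpd + HLM 0.5 mg/mL + NADPH 0.5 mg/mL (final); 16 h 37 C; LiveBLAzer 2 h RT dark; fluorescence readout.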

[7] = p53 small molecule agonists, cell-based qHTS assay with rat liver microsomes (AID 1963578)
Procedure, shortened: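 Rat liver microsome activation: microsomes 0.5 mg/mL, NADPH 0.5 mg/mL final; p53RE-bla cells, 16 h 37 C; LiveBLAzer readout, 2 h RT dark.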

[8] = p53 small molecule agonists, cell-based qHTS assay with human liver microsomes: qHTS cell viability counter screen (AID 1963579); note: nearly all actives have a fitted effect of over 45% in size
Procedure, shortened: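 Luminescent CellTiter-Glo read-out, 30 min at room temperature, gauged cytotoxicity in p53RE-bla cells exposed 16 h at 37 C to DMSO-dissolved compounds with metabolic activation by human liver microsomes and NADPH, each 0.5 mg/mL final.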

[9] = p53 small molecule agonists, cell-based qHTS assay with rat liver microsomes: qHTS cell viability counter screen (AID 1963580); note: nearly all actives have a fitted effect of over 45% in size
Procedure, shortened: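 p53RE-bla HCT-116 cells (4,000/well) rested 5 h at 37 C, then given Tox21 compounds in DMSO with rat liver microsomes (0.5 mg/mL final) plus NADPH (0.5 mg/mL final) for 16 h at 37 C. Viability read by CellTiter-Glo luminescence after 30 min at room temperature.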

[10] = p53 small molecule agonists, cell-based qHTS assay: qHTS cell viability counter screen (AID 1963581); note: nearly all actives have a fitted effect of over 45% in size
Procedure, shortened: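 p53RE-bla HCT-116 cells were exposed to compounds for 16 h at 37 C; after the beta-lactamase FRET read in the same wells, CellTiter-Glo was added and luminescence (intracellular ATP) read after 30 min at room temperature.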

[11] = p53 small molecule agonists, cell-based qHTS assay (AID 1963582; active = well fitted activation curve with a large enough effect in the signal ratio in the repeat runs, not every such curve was filed as active; the % refers to the signal ratio)
Procedure, shortened: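 p53RE-bla beta-lactamase reporter cells rested 5 h at 37 C/5% CO2, then received compounds in DMSO by pin transfer and were incubated 16 h at 37 C. LiveBLAzer B/G FRET substrate was loaded for 2 h at room temperature before fluorescence reading.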

[12] = target: 5-hydroxytryptamine receptor 2A (Homo sapiens) (UniProt P28223); experiment: 5-hydroxytryptamine receptor 2A (HTR2A) small molecule antagonists, cell-based qHTS assay (AID 1963586); note: nearly all actives have a fitted effect of over 45% in size
Procedure, shortened: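 Antagonist-mode intracellular calcium assay: DOI (4 nM) added after 5 min compound pre-incubation at room temperature to dye-loaded HTR2A-CHO cells. Fluorescence followed for 3 min, sampled every second.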

[13] = target: Muscarinic acetylcholine receptor M1 (Homo sapiens) (UniProt P11229); experiment: Cholinergic receptor muscarinic 1 (CHRM1) small molecule antagonists, cell-based qHTS assay (AID 1963588); note: nearly all actives have a fitted effect of over 40% in size
Procedure, shortened: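 CHRM1-CHO calcium-flux assay, antagonist mode. Cells were seeded 18 h, dye-loaded 1 h at 37 C and given compound for 5 min at RT, then acetylcholine was added at 50nM. FDSS fluorescence was read 3 min; 15 concentrations, three runs.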

[14] = target: Muscarinic acetylcholine receptor M1 (Homo sapiens) (UniProt P11229); experiment: Cholinergic receptor muscarinic 1 (CHRM1) small molecule agonists, cell-based qHTS assay (AID 1963589); note: nearly all actives have a fitted effect of over 35% in size
Procedure, shortened: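 CHO cells stably expressing human CHRM1, seeded 18 h at 37 C/5% CO2, dye-loaded 1 h at 37 C, then given compound in agonist mode; intracellular calcium fluorescence read kinetically at 1 s intervals. Fifteen concentrations, three independent runs.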

[15] = cAMP Responsive Elements (CRE) small molecule agonists, cell-based qHTS assay (AID 1963590)
Procedure, shortened: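 CRE-bla HEK 293T cells in DMEM with 10% dialyzed FBS, NEAA, pyruvate and 25 mM HEPES were plated 18 h at 37 C/5% CO2, then exposed to compounds in DMSO for 3 h before LiveBLAzer B/G FRET substrate addition.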

[16] = target: Beta-2 adrenergic receptor (Homo sapiens) (UniProt P07550); experiment: Adrenergic beta2 receptor (ADRB2) small molecule antagonists, cell-based qHTS assay (AID 1963592); note: series mostly up to about 92 µM; nearly all actives have a fitted effect of over 50% in size
Procedure, shortened: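 Cells (CHO, stable ADRB2 overexpression) incubated 18-20hr at 37C; compounds added from DMSO; agonist mix (1nM isoproterenol, 100uM IBMX, 25uM Ro-20-1724) added; 0.5hr RT; d2-cAMP and anti-cAMP-cryptate added; 1hr RT; 665/615 nm read.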

[17] = target: D(2) dopamine receptor (Homo sapiens) (UniProt P14416); experiment: Dopamine D2 receptor (DRD2) small molecule agonists, cell-based qHTS assay (AID 1963594); note: nearly all actives have a fitted effect of over 35% in size
Procedure, shortened: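 HEK293 cells stably expressing DRD2 were cultured 24 h at 37 C, then given Ro20-1724 (0.1 mM final) and compounds for 10 min at room temperature. NKH477 (200nM) was then added for 30 min. cAMP was read by HTRF.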

[18] = target: D(2) dopamine receptor (Homo sapiens) (UniProt P14416); experiment: Dopamine D2 receptor (DRD2) small molecule antagonists, cell-based qHTS assay (AID 1963595; active = well fitted inhibition curve with a large enough effect in the signal ratio in the repeat runs, with a control signal flat; the % refers to the signal ratio)
Procedure, shortened: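 Stable D2 receptor HEK293 line, 24 h after seeding. Compound preincubated 10 min, then quinpirole (12 nM) with forskolin analogue NKH477 (200 nM), 30 min, room temperature. Detection by time-resolved FRET of cAMP.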

[19] = cAMP Responsive Elements (CRE) small molecule antagonists, cell-based qHTS assay (AID 1963591; active = well fitted inhibition curve with a large enough effect in the signal ratio in the repeat runs, not every such curve was filed as active; the % refers to the signal ratio)
Procedure, shortened: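 CRE-bla HEK293T cells were plated 18 h at 37 °C/5% CO2, pinned with compound in DMSO, then stimulated with NKH477 at 0.25 uM final for 3 h. LiveBLAzer B/G FRET substrate was added and plates incubated 2 h at room temperature.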

[20] = target: 5-hydroxytryptamine receptor 2A (Homo sapiens) (UniProt P28223); experiment: 5-hydroxytryptamine receptor 2A (HTR2A) small molecule agonists, cell-based qHTS assay (AID 1963587); note: nearly all actives have a fitted effect of over 30% in size
Procedure, shortened: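 HTR2A-CHO cells, plated 18 h at 37 C/5% CO2, dye-loaded 1 h at 37 C; compounds in DMSO added by pin tool (agonist mode). Intracellular calcium flux read as kinetic fluorescence on FDSS over 2 min at 1 s intervals.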

Measured: Potency

Sequence of KiSS-1 receptor (Homo sapiens) (Q969F8 whole entry, looked up): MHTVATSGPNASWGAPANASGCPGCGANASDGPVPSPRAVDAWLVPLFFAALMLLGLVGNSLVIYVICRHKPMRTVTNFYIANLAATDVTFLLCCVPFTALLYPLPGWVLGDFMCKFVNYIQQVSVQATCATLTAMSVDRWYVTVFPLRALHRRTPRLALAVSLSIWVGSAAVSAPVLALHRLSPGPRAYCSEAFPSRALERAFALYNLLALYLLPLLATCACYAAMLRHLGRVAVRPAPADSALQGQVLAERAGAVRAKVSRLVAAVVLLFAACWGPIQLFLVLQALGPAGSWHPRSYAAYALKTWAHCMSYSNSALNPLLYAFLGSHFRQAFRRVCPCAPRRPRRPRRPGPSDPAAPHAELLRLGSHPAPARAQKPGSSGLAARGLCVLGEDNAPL
Sequence of Muscarinic acetylcholine receptor M1 (Homo sapiens) (P11229 whole entry, looked up): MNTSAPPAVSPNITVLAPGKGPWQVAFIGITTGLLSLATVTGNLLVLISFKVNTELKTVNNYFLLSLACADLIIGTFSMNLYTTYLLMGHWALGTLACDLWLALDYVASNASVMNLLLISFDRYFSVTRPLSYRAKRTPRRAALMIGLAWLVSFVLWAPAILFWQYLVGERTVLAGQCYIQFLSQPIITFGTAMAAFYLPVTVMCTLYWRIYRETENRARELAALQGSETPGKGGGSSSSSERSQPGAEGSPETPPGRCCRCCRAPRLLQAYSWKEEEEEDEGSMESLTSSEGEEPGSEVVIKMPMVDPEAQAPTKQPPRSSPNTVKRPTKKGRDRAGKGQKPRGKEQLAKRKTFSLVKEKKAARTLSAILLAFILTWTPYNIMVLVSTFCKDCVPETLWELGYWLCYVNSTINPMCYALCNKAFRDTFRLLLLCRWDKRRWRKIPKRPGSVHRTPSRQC
Sequence of Beta-2 adrenergic receptor (Homo sapiens) (P07550 whole entry, looked up): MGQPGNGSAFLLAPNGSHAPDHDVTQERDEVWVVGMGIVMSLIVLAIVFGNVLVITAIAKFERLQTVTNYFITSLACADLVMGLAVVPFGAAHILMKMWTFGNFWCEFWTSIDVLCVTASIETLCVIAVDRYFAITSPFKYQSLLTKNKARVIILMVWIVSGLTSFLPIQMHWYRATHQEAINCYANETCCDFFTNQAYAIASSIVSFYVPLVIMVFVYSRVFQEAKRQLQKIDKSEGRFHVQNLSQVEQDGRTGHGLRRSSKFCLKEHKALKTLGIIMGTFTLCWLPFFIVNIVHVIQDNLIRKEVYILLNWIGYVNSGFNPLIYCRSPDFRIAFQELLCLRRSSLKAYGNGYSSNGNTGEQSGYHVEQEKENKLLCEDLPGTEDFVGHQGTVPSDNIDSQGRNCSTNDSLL
Sequence of D(2) dopamine receptor (Homo sapiens) (P14416 whole entry, looked up): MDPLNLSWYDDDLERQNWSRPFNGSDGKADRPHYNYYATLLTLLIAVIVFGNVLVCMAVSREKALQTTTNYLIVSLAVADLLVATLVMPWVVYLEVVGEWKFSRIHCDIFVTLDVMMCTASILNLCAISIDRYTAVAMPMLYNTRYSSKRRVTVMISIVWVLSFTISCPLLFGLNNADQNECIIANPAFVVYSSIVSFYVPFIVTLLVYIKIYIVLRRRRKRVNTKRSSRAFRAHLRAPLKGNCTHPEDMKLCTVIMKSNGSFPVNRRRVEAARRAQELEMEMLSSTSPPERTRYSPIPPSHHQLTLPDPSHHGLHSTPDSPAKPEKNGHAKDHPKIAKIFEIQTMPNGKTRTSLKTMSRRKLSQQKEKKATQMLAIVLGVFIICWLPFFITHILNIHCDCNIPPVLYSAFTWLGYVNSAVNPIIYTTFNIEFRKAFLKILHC
Sequence of Gonadotropin-releasing hormone receptor (Homo sapiens) (P30968 whole entry, looked up): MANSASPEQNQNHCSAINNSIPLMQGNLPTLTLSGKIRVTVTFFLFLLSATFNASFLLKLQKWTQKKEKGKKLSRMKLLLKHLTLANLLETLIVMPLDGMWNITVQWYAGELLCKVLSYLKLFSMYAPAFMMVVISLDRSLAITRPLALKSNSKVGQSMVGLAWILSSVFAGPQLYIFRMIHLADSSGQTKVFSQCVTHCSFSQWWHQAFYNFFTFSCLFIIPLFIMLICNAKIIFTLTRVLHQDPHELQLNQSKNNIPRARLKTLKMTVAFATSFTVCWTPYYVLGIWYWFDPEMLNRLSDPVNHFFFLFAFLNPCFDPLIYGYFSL
Sequence of 5-hydroxytryptamine receptor 2A (Homo sapiens) (P28223 whole entry, looked up): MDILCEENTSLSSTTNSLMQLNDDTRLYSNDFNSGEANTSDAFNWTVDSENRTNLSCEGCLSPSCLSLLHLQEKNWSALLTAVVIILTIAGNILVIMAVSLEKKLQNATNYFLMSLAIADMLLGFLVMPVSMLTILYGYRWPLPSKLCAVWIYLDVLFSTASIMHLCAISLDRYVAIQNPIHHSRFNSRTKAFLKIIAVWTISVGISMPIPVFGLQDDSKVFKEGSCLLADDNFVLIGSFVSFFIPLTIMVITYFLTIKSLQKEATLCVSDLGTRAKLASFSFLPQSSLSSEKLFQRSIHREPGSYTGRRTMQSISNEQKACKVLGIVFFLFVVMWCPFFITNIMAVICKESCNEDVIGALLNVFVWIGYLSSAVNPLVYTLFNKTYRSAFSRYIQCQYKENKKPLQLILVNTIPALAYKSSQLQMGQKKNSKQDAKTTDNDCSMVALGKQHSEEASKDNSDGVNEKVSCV

O=CC(=O)c1ccccc1
active: [2] 68.7 µM
not listed: [19] | [20]
inactive: all other assays above

C=C(C)c1cccc(C(C)(C)N=C=O)c1
not listed: [16] | [17] | [20]
inactive: all other assays above

N#C/C(=C1\SCC(c2ccccc2Cl)S1)n1ccnc1 (configuration not stated)
not listed: [13] | [14] | [16]
inactive: all other assays above

C=CCc1ccccc1OCC(O)CNC(C)C (configuration not stated)
not listed: [16] | [20]
inactive: all other assays above

CC(C(=O)O)c1ccc2c(c1)CC(=O)c1ccccc1S2 (configuration not stated)
not listed: [15] | [16] | [17] | [20]
inactive: all other assays above

Cl[Si](Cl)(c1ccccc1)c1ccccc1
not listed: [20]
inactive: all other assays above

CC(C)=CCC[C@@](C)(O)[C@H]1CC=C(C)CC1
not listed: [14] | [17] | [20]
inactive: all other assays above

CCN1CCCC1CN (configuration not stated)
not listed: [14] | [20]
inactive: all other assays above

OC1CCCc2ccccc21 (configuration not stated)
not listed: [16] | [19] | [20]
inactive: all other assays above

Clc1nnc(Cl)c2ccccc12
active: [2] 6.08 µM
not listed: [15] | [20]
inactive: all other assays above

OCC(CBr)(CBr)CBr
not listed: [18] | [20]
inactive: all other assays above

Cc1cnc(C)c(C)n1
not listed: [20]
inactive: all other assays above

CCCCCCC/C=C/C=O
not listed: [15] | [20]
inactive: all other assays above

C[N+]1(C)CCCC(OC(=O)C(O)(c2ccccc2)c2ccccc2)C1 (configuration not stated)
not listed: [13] | [14] | [17]
inactive: all other assays above
